D1 ag: Allosteric Agonists of the Human D1 Dopamine Receptor: qHTS | 1% of 360,000 active | HEK293 T-REx D1 cells, calcium flux, agonist mode | activation, % at 2 µM | AID 504660, 2011; in the data active = activation above about 30%; note: 0% is about no effect
Target sequence (P21728 whole entry, looked up): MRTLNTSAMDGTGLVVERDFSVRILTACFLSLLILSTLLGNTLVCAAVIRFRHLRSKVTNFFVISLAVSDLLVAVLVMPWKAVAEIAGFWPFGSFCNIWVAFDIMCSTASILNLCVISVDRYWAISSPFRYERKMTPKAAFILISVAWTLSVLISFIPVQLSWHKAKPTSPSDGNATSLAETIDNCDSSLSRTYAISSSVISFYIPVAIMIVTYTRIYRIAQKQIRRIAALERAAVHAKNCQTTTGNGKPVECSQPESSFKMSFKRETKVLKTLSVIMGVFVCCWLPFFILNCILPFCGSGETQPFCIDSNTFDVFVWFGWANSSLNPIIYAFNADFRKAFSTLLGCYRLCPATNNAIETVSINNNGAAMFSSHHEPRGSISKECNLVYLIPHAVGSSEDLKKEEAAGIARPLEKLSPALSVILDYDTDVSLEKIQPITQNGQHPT
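Inducible HEK293 T-REx D1 cells, force-coupled to calcium signalling, were plated at 4000 cells/well with tetracycline and held overnight at 30 C. After no-wash calcium dye loading, compound-evoked calcium rise over 180 s flagged agonists.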
D1 PAM: Potentiators of Human D1 Dopamine Receptor: qHTS. AID 504651, 2011. 0.036% of 360,000 active. HEK293 TREx D1 cells, calcium flux, dopamine EC20 potentiation. potentiation, % at 10 µM. D(1A) dopamine receptor (Homo sapiens), P21728; in the data active = potentiation above about 30%; note: 0% is about no effect
DRD3 antagonist: qHTS of D3 Dopamine Receptor Antagonist: qHTS. max response, negative = inhibition, %. D3R cells, DiscoveRx beta-arrestin luminescence, antagonist mode; hits give low values. 2.5% of 360,000 active. D(3) dopamine receptor (Homo sapiens), P35462; in the data active = max response below about -50%; inconclusive = no clear call, values can overlap the other calls; note: % is set by controls: 0 for no effect and ±100 for the full control effect
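Cells expressing the human receptor were seeded at 1500 cells/well, incubated overnight at 37 degrees C in 5% CO2, then exposed to library compounds with dopamine controls for 90 minutes at 37 degrees C before luminescent detection.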
ERG-DNA inh: qHTS for Small Molecule Inhibitors of the ERG Ets/DNA interaction; Transcriptional regulator ERG (Homo sapiens), P11308; fluorescence polarization, His-ERG Ets domain / labelled DNA; Potency, µM (series often up to 76.9 µM), without a hit: top-dose FP activity, negative = inhibition, hits mostly inhibitors; 0.028% of 370,000 active; AID 624246, 2012; active = well fitted inhibition curve with a large enough effect in the polarisation, with a control signal flat; inconclusive = small, poorly fitted or top-dose-only effect, or effect the other way, or a change in a side signal; inactive = no such curve, though single readings can be large or run the other way; the % refers to the polarisation;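 note: polarization taken with two DNA probes labelled with fluorescein and Texas red; potency is the fitted concentration of half-maximal effect; % of control where 0% means no effect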
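His-tagged ERG Ets domain (1 uM in the protein solution; 300mM KCl, 50mM Tris-HCl, 1mM EDTA, 1mM DTT, pH 7.5) received compound, then a probe mix of 5 nM fluorescein-DNA and 100nM Texas-615-DNA. Fluorescence polarization was read for both dyes.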
D3 ag: qHTS of D3 Dopamine Receptor Agonist: qHTS. D(3) dopamine receptor (Homo sapiens), P35462. max activation, %. D3R DiscoveRx beta-arrestin cells, luminescence, 90 min. 0.58% of 410,000 active; in the data active = max activation above about 30%; note: 0% is about no effect
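Agonist mode: compounds and dopamine controls were applied to plated cells for 90 min at 37 degrees C after an overnight attachment at 1500 cells/well. Luminescent read-out followed 30 - 60 minutes at room temperature with DiscoveRx detection reagent.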
D1 antag: Antagonist of Human D 1 Dopamine Receptor: qHTS; D(1A) dopamine receptor (Homo sapiens), P21728; HEK293 TREx D1 cells, calcium flux, dopamine EC80; hits give low values; activity change, negative = inhibition, % at 10 µM; 3.2% of 360,000 active; in the data active = activity change below about -30%; note: % is set by controls: 0 for no effect and ±100 for the full control effect
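Allosteric or orthosteric antagonism assessed as attenuation of the calcium response to EC80 dopamine, added 180 s after compound, in induced HEK293 Trex D1 cells loaded with no-wash calcium dye.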
* marks the source's active call; other numbers are inactive results; u = inconclusive; x = no result shown. This is a sample that favours compounds with a hit; in the whole collection about 6.1% have one here.

SMILES	D1 ag	D1 PAM	DRD3 antagonist	ERG-DNA inh	D3 ag	D1 antag
O=C(CN1CCC(n2nnc3cc(F)ccc32)CC1)NNC(=O)c1ccccc1	2	-8	u	x	-25	3
O=C1Cc2ccccc2Sc2c(OCCN3CCCCC3)cccc21	7	0	-65*	2%	-31	-6
CC(C)OP(C)(=O)CN1CCN(CP(C)(=O)OC(C)C)CC1 (stereo unspecified)	4	3	7	x	11	-2
O=C(NC1CC1)c1cccc(Oc2ccccc2)c1	1	-5	0	-4%	1	0
CCN1CCN(c2ccc(S(=O)(=O)N3CCOCC3)cc2NC(=O)C(C)Oc2cccc(Cl)c2)CC1 (stereo unspecified)	6	-3	-13	3%	-17	4
CCc1nc2ccc(C(=O)NCCOc3ccc(OC)cc3)cn2c1N(C)C(=O)C1CCCCC1	x	x	-24	x	-4	x
Cc1ccc(NC(=S)NC(=O)Cc2ccccc2)c(O)c1	33*	0	0	-7%	6	-10
CCc1ccc2c(c1)c(N=NC1=NC(=O)CS1)c(O)n2CC	-1	1	-88*	15%	-23	-4
Cc1cc(C)n2nc(SC(C)C(=O)Nc3ccccc3F)nc2n1 (stereo unspecified)	x	x	-9	-6%	-3	x
COc1ccccc1NC(=O)NCCN1CCN(C(=O)Nc2ccccc2OC)CC1	1	0	-2	20%	1	1
CCc1ccc(NC(=O)Cn2cnc3nc4c(cc3c2=O)CCCC4)cc1	6	-3	x	0%	-7	-32*
COC(=O)c1ccc(Cn2c(SCc3cccc(C)c3)nc3ccncc32)cc1	52*	2	x	7%	-13	-32*
COc1ccccc1-c1cc(C(=O)NC(C)c2ccccc2)no1 (stereo unspecified)	10	-15	-58*	-2%	-29	-42*
CCN(C(=O)COC(=O)c1ccc2[nH]c3c(c2c1)CCCC3)C1CCS(=O)(=O)C1 (stereo unspecified)	5	-6	0	-7%	-6	15
COc1ccc(Nc2oc(COc3ccc(C)cc3)nc2C#N)cc1	1	-4	1	10%	5	-2
COCCCNC(=O)C1CCN(C(=O)c2cc3sccc3n2Cc2ccc(Cl)cc2)CC1	11	-5	x	0%	2	-39*
O=C1CCCC2=C1C(c1ccc(O)c(Br)c1)C1=C(CCCC1=O)N2c1ccccc1	9	1	-2	10%	10	-37*
CC1=C(C(N)=O)C(c2ccc(Cl)cc2Cl)n2ncnc2N1 (stereo unspecified)	3	-4	8	-1%	2	12
COCCNC(=O)c1ccc(NS(=O)(=O)c2ccc3[nH]c(=O)[nH]c3c2)cc1	3	-2	-10	-3%	-5	0
CCN(CC)CCN1C(=O)C(=O)/C(=C(/O)c2ccc(OC)cc2)C1c1cccs1 (stereo unspecified)	0	-4	x	x	x	0
Cc1cccc(C)c1C(OCCN(C)C)C1CCCCC1 (stereo unspecified)	12	-1	-89*	-8%	16	-12
CCOC(=O)N1CCC(N2C(=O)c3ccccc3C2Nc2ccc(S(=O)(=O)N3CCCCC3)cc2)CC1 (stereo unspecified)	0	-12	x	x	x	-21
CC(C)(C)n1ncc2c(=O)n(CC(=O)NCc3ccccc3Cl)cnc21	2	5	-2	-12%	-10	-4
COc1ccccc1OCC(=O)Nc1cc(C(F)(F)F)ccc1-n1cncn1	2	-3	8	8%	1	4
Cc1cc(NC(=O)c2cccnc2)cc(-c2nc3cc(Cl)ccc3o2)c1O	0	-3	x	3%	-10	-9
SMILES	D1 ag	D1 PAM	DRD3 antagonist	ERG-DNA inh	D3 ag	D1 antag
CC(C)(C)OC(=O)NCCc1nnc(SCc2cccc(Cl)c2)o1	-1	6	-2	-4%	7	5
Cc1ccc(-c2nc(N)sc2CC(=O)OCC(=O)NCC2CCCO2)cc1 (stereo unspecified)	0	-7	-10	1%	2	-42*
COc1cccc(/C=N\NC(=O)c2cc(OCC(F)(F)F)ccc2OCC(F)(F)F)c1	33*	-6	4	-1%	2	-2
O=C(NNC(=S)NC(=O)c1sc2ccccc2c1Cl)c1ccc(Cl)cc1	141*	-5	-1	2%	-14	-38*
CC(=O)c1ccc(S(=O)(=O)NCCC(=O)NCCc2c[nH]c3ccccc23)cc1	3	-3	8	11%	2	-22
O=C(NNC(=O)c1ccc(NC(=O)c2ccccc2)cc1)c1ccc(F)cc1	4	-3	-6	8%	3	-67*
CCC(C)Cn1c(/C=C/c2ccccc2)nc2ccccc21 (stereo unspecified)	4	-3	x	-1%	-14	-24
CC(=O)NCC(c1ccc2c(c1)OCO2)N1CCN(c2ccccc2)CC1 (stereo unspecified)	3	-4	x	-3%	-13	3
CCc1cc(C(=O)OC)c(NC(=O)CN2CCN(C(=O)c3ccco3)CC2)s1	116*	3	-6	11%	-19	-47*
COC(=O)c1ccc(NC(=O)CN2CCN(c3ccccc3C)CC2)cc1	-1	-1	-77*	-2%	-2	8
CC(/C=C/C(=O)c1ccc(C)cc1)=C\c1ccccc1	3	-2	-61*	4%	3	-14
CC(C)(C)C1CCc2c(C(=O)NNC(=O)/C=C/C(=O)O)csc2C1 (stereo unspecified)	1	-5	2	0%	1	-32*
O=C(COC(=O)c1ccc(S(=O)(=O)N2CCCCC2)cc1)Nc1ccccc1	34*	x	-6	8%	3	11
NC(=O)SCC(=O)Nc1ccc(Cl)cc1	3	1	-53*	1%	-11	14
